# AmpC detergent = qHTS Inhibitors of AmpC Beta-Lactamase (assay with detergent); P00811; AmpC hydrolysis of nitrocefin, absorbance 480 nm, 0.01% Triton; Potency, µM (doses to about 114 µM), for inactives: top-dose activity change, negative = inhibition, actives largely listed as inhibitors; 370,000 tested, 0.041% active;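 further: 0% = no-compound wells and -100% = no-enzyme wells; nearly all actives have a fitted effect of over 25% in size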
# Target sequence (P00811 whole entry, looked up): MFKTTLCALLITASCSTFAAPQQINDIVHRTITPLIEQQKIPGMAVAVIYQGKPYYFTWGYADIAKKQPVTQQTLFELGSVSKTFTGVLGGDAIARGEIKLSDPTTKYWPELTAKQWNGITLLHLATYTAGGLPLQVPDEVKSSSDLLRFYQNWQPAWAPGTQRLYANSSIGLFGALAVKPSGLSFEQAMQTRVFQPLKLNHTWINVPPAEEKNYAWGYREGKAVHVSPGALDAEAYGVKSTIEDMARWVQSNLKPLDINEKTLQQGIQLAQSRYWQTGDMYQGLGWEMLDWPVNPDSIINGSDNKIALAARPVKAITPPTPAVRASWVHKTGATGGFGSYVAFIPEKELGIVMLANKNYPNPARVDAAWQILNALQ
#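 20 mM phosphate pH 7.0 + 0.01% (detergent screen) or 0.0001% Triton X-100; 5.3 nM AmpC reagent; cpd preinc 15 min RT; nitrocefin (800 uM stock) to start; A480 q20 s × 4 min; Activity was normalised to no-enzyme and no-compound control wells.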
# AMA1-RON2 inh = qHTS for Inhibitors of AMA1-RON; Towards Development of Antimalarial Drug Lead: Primary Screen; Plasmodium falciparum AMA1 (3D7) - RON2 peptide interaction; AlphaScreen AMA1-biotinylated RON2 peptide binding; Potency, µM (series often up to 58.2 µM), for inactives: top-dose activity change, negative = inhibition, usual class: inhibitors; 360,000 tested, 0.2% active; AID 720542, 2013;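 further: 0% = vehicle wells and -100% = peptide control; nearly all actives have a fitted effect of over 45% in size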
#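 AMA1 (3D7) with his tag at 25 nM final met compounds first, then biotinylated RON2 peptide at 25 nM; detection used donor plus acceptor beads, 10 µg/mL apiece, read by AlphaScreen after 30 min at room temperature.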
# SARS PLpro yeast = qHTS of Yeast-based Assay for SARS-CoV PLP. 330,000 tested, 0.19% active. Potency, µM (doses to about 32.9 µM), without a hit: at the highest dose activity, positive = growth rescue, hits mostly activators. S. cerevisiae expressing SARS-CoV PLpro, growth rescue. AID 485353, 2010; calls by dose curve; further: 0% is about no effect; nearly all actives have a fitted effect of over 55% in size
# VACV mCherry inh = qHTS for Stage-Specific Inhibitors of Vaccinia Orthopoxvirus: mCherry Reporter Primary qHTS | 310,000 tested, 0.63% active | Potency, µM (doses to about 36.5 µM), for the others: top-dose activity change, negative = inhibition, most hits filed as inhibitors | AID 720579, 2013 | Vaccinia virus mCherry reporter infection, fluorescence; calls by dose curve; tested in A549 cells; further: on the % scale 0 is the no-effect control and ±100 the full control effect; nearly all actives have a fitted effect of over 35% in size
# Vaccinia Venus = qHTS for Stage-Specific Inhibitors of Vaccinia Orthopoxvirus: Venus Reporter Primary qHTS | Vaccinia virus Venus reporter expression, fluorescence | Potency, µM (series often up to 36.5 µM), for inactives: top-dose activity change, negative = inhibition, hits mostly inhibitors | 330,000 tested, 0.46% active | AID 720580, 2013; calls by dose curve; tested in A549 cells; further: on the % scale 0 is the no-effect control and ±100 the full control effect; nearly all actives have a fitted effect of over 30% in size
# AmpC no deterg = qHTS Inhibitors of AmpC Beta-Lactamase (assay without detergent); P00811; AmpC nitrocefin hydrolysis, absorbance 480 nm, 0.0001% Triton; Potency, µM (doses to about 57.1 µM), for the others: at the top dose activity change, negative = inhibition, usual class: inhibitors; 330,000 tested, 0.52% active;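 further: plate controls were no compound for no effect and no enzyme for full effect; nearly all actives have a fitted effect of over 20% in size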
#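 20 mM phosphate pH 7.0 + 0.01% (detergent screen) or 0.0001% Triton X-100; 5.3 nM AmpC reagent; cpd preinc 15 min RT; nitrocefin (800 uM stock) to start; A480 q20 s × 4 min; Activity was normalised to no-enzyme and no-compound control wells.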
# * = called active by the depositor; i = inactive; ? = inconclusive; nt = not tested or not shown; ! = not active in a repeat; [ ] = another dose, or the depositor's remark. Only some compounds are listed: those with a hit (about 1.4% of all), similar ones and a draw of the others. Unless noted, the call rests on the fitted dose curve; in most records, active means well fitted curve in the direction sought with a large enough effect; inconclusive means small, poorly fitted or top-dose-only effect, or another doubt; inactive means no such curve, though single readings can be large; an effect the other way counts as inactive or inconclusive. Potency means the concentration at half of the fitted maximal effect.
SMILES,AmpC detergent,AMA1-RON2 inh,SARS PLpro yeast,VACV mCherry inh,Vaccinia Venus,AmpC no deterg
O=[N+]([O-])c1ccc(N2CCCC(C(F)(F)F)C2)c2ccncc12 (stereo not drawn),-9%,?,-51%,2.8µM*,7.9µM*,-6%
O=C(C1CC1)N1CCc2cc(Br)cc(S(=O)(=O)Nc3ccc(C(F)(F)F)cc3)c21,6%,nt,nt,-14%,-2%,nt
Cc1ncc(N=Nc2ccccc2Cl)c(-c2ccccc2)n1,-11%,25µM*,-4%,nt,-5%,2%
COc1cccc(CCn2c(N)cc(=O)[nH]c2=S)c1OC,nt,nt,nt,-8%,-6%,nt
COc1ccc(Cl)cc1NC(=S)NCCc1ccc(S(N)(=O)=O)cc1,9%,-1%,1%,-22%,-11%,-17%
CN(C)c1ccc(C(=C2c3ccccc3-c3ccccc32)c2ccc(N(C)C)cc2)cc1,nt,nt,nt,41%,5%,nt
O=C(c1ccccc1)c1ccc2nc(-c3ccco3)c(-c3ccco3)nc2c1,4%,?,-2%,i,-5%,25µM*
O=C(CN(c1ccc(Cl)cc1)S(=O)(=O)c1ccc(Cl)c([N+](=O)[O-])c1)NCCc1ccc(F)cc1,-3%,-4%,4%,?,-8%,32µM*
CC1=NN(c2ccccc2)C(=O)/C1=C\C=C\c1ccccc1,-1%,6.3µM*,-1%,-4%,0%,-15%
NC(=S)N/N=C1\CCOc2ccc(F)cc21,-5%,54%,-1%,1.8µM*,0.89µM*,-16%
S=C(NCc1ccco1)Nc1cc(-c2ccccc2)[nH]n1,-2%,22%,-5%,0%,-21%,16µM*
O=S(=O)(NC1CC(NS(=O)(=O)OCC(Cl)(Cl)Cl)C2CCCCC12)OCC(Cl)(Cl)Cl (stereo not drawn),-9%,2%,6%,?,11µM*,-22%
CC(NNC(=S)N1CCCCCC1)c1ccc2ccccc2n1 (stereo not drawn),nt,40%,nt,5.6µM*,-25%,nt
COC(=O)Nc1ccc(S(=O)(=O)Nc2ccc(C)cc2)cc1,?,nt,1%,nt,nt,-26%
Cc1ccc(CNc2nc(CN3CCCCC3c3cccnc3)nc3ccccc23)o1 (stereo not drawn),nt,nt,nt,0%,-16%,nt
CCc1c(C)nc2[nH]nc(-c3ccccc3C)n2c1=O,-1%,-10%,-6%,nt,-22%,0.28µM*
Cc1cc(NC(=O)CCS(=O)(=O)c2nc(-c3ccccc3)cc(C(F)(F)F)n2)no1,6%,7%,-10%,nt,?,-13%
O=C1NC(=O)N(Cc2ccco2)C(=O)/C1=C/c1cccn1CCOc1ccccc1Cl,-12%,-10%,23%,i,0%,13µM*
CC(=O)Nc1ccc(NC2=C(Cl)C(=O)c3ccccc3C2=O)cc1,17%,-1%,1%,?,?,-20%
COc1cccc(C(=O)Nc2ccc(-c3nc4ccccc4o3)c(O)c2)c1,-1%,33%,-4%,?,?,4µM*
Cn1c(NCC(O)c2ccccc2)nc2c1c(=O)n(Cc1ccc(Cl)c(Cl)c1)c(=O)n2C (stereo not drawn),nt,-7%,nt,nt,10µM*,nt
CC(C)(C)c1ccc(C(=O)N2CCC3(CC2)CC3C(=O)NCCc2ccccn2)cc1 (stereo not drawn),nt,nt,nt,-15%,-8%,nt
N#Cc1ccc(CN2CCN(C(=O)c3cc(Cl)c4c(c3)OCCO4)CC2)cc1,1%,-4%,-7%,nt,nt,29%
Cc1ccccc1-c1nc(SCC(=O)NCc2ccc(F)cc2)c2c(=O)n(C)c(=O)n(C)c2n1,-6%,nt,nt,-9%,-12%,nt
C=CCNC(=S)N/N=C/c1ccc(C)c([N+](=O)[O-])c1,-8%,33%,?,-12%,-24%,-16%
SMILES,AmpC detergent,AMA1-RON2 inh,SARS PLpro yeast,VACV mCherry inh,Vaccinia Venus,AmpC no deterg
CCCCS(=O)(=O)c1sc2nc3c(cc2c1N)CCCC3,?,6µM*,-7%,?,-12%,-24%
COc1ccccc1N1CCN(Cc2ccc(SC)cc2)CC1,?,20µM*,-7%,nt,nt,7%
CC1=C(C(=O)N(C)C)CC(CC(=O)NC(c2ccccc2)c2ccccc2)C(=O)N1Cc1ccc(C(C)(C)C)cc1 (stereo not drawn),nt,-12%,nt,-13%,?,nt
COc1ccc(CC(=O)Nc2nc(-c3cc(OC)ccc3OC)cs2)cc1,8%,?,-7%,11µM*,?,-19%
Cc1ccccc1C1(CC(=O)N2CC3(C)CC2CC(C)(C)C3)CC(=O)N(Cc2cccnc2)C1=O (stereo not drawn),nt,nt,nt,-15%,-11%,nt
CCCCC(=O)NC(c1ccc(C(C)C)cc1)c1ccc2cccnc2c1O (stereo not drawn),-13%,83%,7.1µM*,nt,nt,-35%
Cc1oc(-c2ccccc2NC(=O)C2CCC2)nc1CNC(=O)c1ccc(C#CC(C)(C)O)cc1,nt,nt,nt,-12%,-9%,nt
COc1ccccc1C1CN(Cc2cccc3nccnc23)Cc2ccccc2O1 (stereo not drawn),nt,nt,nt,-16%,-12%,nt
Oc1ccc(Cl)c(Cl)c1,3%,3%,-1%,i,-13%,-20%
COc1cccc(OC)c1C(=O)NC(=S)NNC(=O)[C@H]1C[C@@H]1c1ccccc1,-5%,160%,1%,nt,nt,-52%
COc1cc(OC)c(NC(=O)c2c(N3CCCC3=O)c3cc(C)ccc3n2C)cc1Cl,18%,nt,nt,5%,-8%,nt
Cc1ccc(S(=O)(=O)c2nc(C)oc2NCc2ccccc2)cc1,50µM*,nt,0%,nt,nt,-60%
CC(C)CC(N)c1csc(Nc2ncccn2)n1 (stereo not drawn),nt,122%,nt,7.9µM*,?,nt
O=C(Nc1cccc(-n2cnnn2)c1)c1ccoc1COc1ccc(Cl)cc1,-10%,-8%,-1%,nt,nt,7.1µM*
Cc1cc2c(c(=O)n1-c1ccccc1)C1O[C@](c3ccsc3)(Cc3ccccc31)O2,-9%[22.9 µM],nt,0%[6.58 µM],nt,nt,-42%[11.4 µM]
O=[N+]([O-])c1ccc(O)c(/C=N/Nc2ccc(Cl)nn2)c1,-7%,-45%,0%,1.1µM*,?,-13%
Cc1cccc(OCc2nnc(SCC(=O)Nc3ccc(C)cc3C)o2)c1,-3%,nt,nt,-11%,1%,nt
COCCN1CCN(C(=O)c2cnn(-c3nccc(-c4ccco4)n3)c2C(C)C)CC1,nt,nt,nt,-9%,4%,nt

# Screening results as filed in PubChem.
